This note sets out measurements from PubChem BioAssay AID1851 (National Center for Advancing Translational Sciences (NCATS), 2009).

Where “and” joins values, the source holds several entries; their conditions need not be identical. Equal values may be shown once. The whole screen tested about 16,000 compounds, of which about 5,700 (36%) were called active. Roughly 24% stayed inconclusive and do not appear here. Calls come from the whole dose curve; as a rule, active = well fitted curve in the direction sought with a large enough effect; inconclusive = small, poorly fitted or top-dose-only effect, or effect the other way; inactive = no such curve, though single readings can be large or run the other way. Some of the results follow.

One may read the AC50 as the concentration at which the activity in the assay is half-maximal.
% is set by controls: 0 for no effect and ±100 for the full control effect.

The target in the assay is Cytochrome P450 1A2 (Homo sapiens) (UniProt P05177). Description: Cytochrome panel assay with activity outcomes. Particulars: recombinant CYP, pro-luciferin dealkylation, luminescence, p450-cyp1a2; series mostly up to 57.1 µM.
Sequence of Cytochrome P450 1A2 (Homo sapiens) (P05177 whole entry, looked up): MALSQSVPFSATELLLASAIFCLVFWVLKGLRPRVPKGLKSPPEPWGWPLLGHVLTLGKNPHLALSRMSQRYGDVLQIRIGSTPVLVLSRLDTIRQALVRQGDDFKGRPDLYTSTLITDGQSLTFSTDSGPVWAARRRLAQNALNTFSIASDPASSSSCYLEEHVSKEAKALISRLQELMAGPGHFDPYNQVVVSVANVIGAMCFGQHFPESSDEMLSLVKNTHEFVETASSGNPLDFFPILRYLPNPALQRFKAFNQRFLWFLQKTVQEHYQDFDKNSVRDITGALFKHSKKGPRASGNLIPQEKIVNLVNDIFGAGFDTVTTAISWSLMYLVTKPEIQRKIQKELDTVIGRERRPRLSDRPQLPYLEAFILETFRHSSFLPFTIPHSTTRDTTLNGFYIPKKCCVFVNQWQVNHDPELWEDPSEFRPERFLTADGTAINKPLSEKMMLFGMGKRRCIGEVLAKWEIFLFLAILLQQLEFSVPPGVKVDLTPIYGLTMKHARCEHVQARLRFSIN
As to `COc1cccc2c1[C@H](CO)N1[C@H](C#N)[C@@H]3C[C@H](C(=O)O)[C@@H]([C@@H]1C2)N3C`, the activity, negative = inhibition is -21% [at 2.29 µM] (inactive).

Turning to `N[C@@H]1C=CC=C(C(=O)O)C1`, the AC50 result was “inactive”.

Consider `CCCN(CCC)C1Cc2cc(OC)c(OC)cc2C1`, for which the AC50 entry was “inactive”.

On to `CC[C@@]1(O)C(=O)OCc2c1cc1n(c2=O)Cc2cc3ccccc3nc2-1`, for which the AC50 is 2.51 µM (active).

Consider `C[C@H](N)Cc1c[nH]c2ccc(O)cc12`, for which the AC50 entry was “inactive”.

In the case of `NCCc1c[nH]c2ccc(C(N)=O)cc12`, the AC50 was 6.31 µM (active) and 1.26 µM (active).

Regarding `CN1[C@@H]2CCC[C@H]1CC(=O)C2`, the activity, negative = inhibition is -13.3% [at 25.6 µM] (inactive).

`COc1cc2c(cc1OC)[C@H](C)NCC2`: the AC50 result is “inactive”.

On to `C[C@@]12CC[C@H]3[C@@H](CC=C4C[C@H](OS(=O)(=O)O)CC[C@]43C)[C@H]1CCC2=O`, for which the AC50 result was “inactive”.

Consider `COc1c2c(cc3c1OCO3)CCN(C)C2`, for which the concentration at half-maximal activity (AC50) was 2 µM (active).

On to `NCCc1c[nH]c2ccccc12`, for which the AC50 was 3.16 µM (active).

`C[C@@H]1Cc2cc3c(cc2C(c2ccc(N)cc2)=NN1)OCO3`: the AC50 is 5.01 µM (active).

Regarding `CC(C)[C@@]1(NC(=O)[C@@H]2C[C@H]3c4cccc5[nH]cc(c45)C[C@@H]3N(C)C2)O[C@]2(O)[C@H]3CCCN3C(=O)[C@H](Cc3ccccc3)N2C1=O`, the activity, negative = inhibition is -7.15% [at 25.6 µM] (inactive).

Take `C=C(CC1(C(C)NP(=O)(c2ccccc2)c2ccccc2)CC1)c1ccccc1` (centres undefined): the AC50 was 15.8 µM (active).

`CC(C)(C)CC(=O)NC(=S)Nc1ccccc1C(F)(F)F`: the AC50 was 11.2 µM (active).

For `COc1cc(C(=O)OC2C[C@H]3CC[C@@H](C2)N3C)ccc1O` (some centres undefined), the activity, negative = inhibition is -0.206% [at 25.6 µM] (inactive).

On to `O=C(O)[C@@H](O)[C@@H](O)[C@@H]1[O][Sb][O][C@@H]1CO`, for which the activity, negative = inhibition was -5.14% [at 2.29 µM] (inactive).

For `COc1cc2c(cc1OC)[C@@]13CCN4CC5=CCO[C@H](CC(=O)O)[C@@H]([C@H]1N2)[C@H]5C[C@H]43`, the activity, negative = inhibition is -21.3% [at 11.4 µM] (inactive).

For the compound `C[N+]1(C)[C@@H]2CC[C@H]1CC(OC(=O)[C@@H](CO)c1ccccc1)C2` (some centres undefined), the AC50 result is “inactive”.

Take `c1ccc2c(c1)OC[C@@H](C1=NCCN1)O2`: the AC50 result is “inactive”.

Turning to `CC(C(=O)c1c[nH]c2ccccc12)N1CCSCC1` (centres undefined), the AC50 was 15.8 µM (active).

Turning to `CC[C@@]1(c2ccc(N)cc2)CCC(=O)NC1=O`, the AC50 entry is “inactive”.

For `OC1(c2ccc(Cl)cc2)CCN(Cc2c[nH]c3ccccc23)CC1`, the half-maximal activity concentration (AC50) was 31.6 µM (active).

Take `CCCn1c(=O)c2[nH]c(C3CCCC3)nc2n(CCCOC(=O)c2ccc(S(=O)(=O)F)cc2)c1=O`: the AC50 result was “inactive”.

Consider `O=C(O)CC[N+](=O)[O-]`, for which the AC50 entry is “inactive”.

`C=C1CC[C@H](O)C/C1=C/C=C1\CCC[C@]2(C)[C@H]1CC[C@H]2[C@@H](C)CCCC(C)C`: the AC50 result is “inactive”.

Take `CCCN(CCC)[C@@H]1CCc2cccc(O)c2C1`: the AC50 result was “inactive”.

For the compound `CC(C)N[C@@H](C)Cc1ccc(I)cc1`, the AC50 is 10 µM (active).

On to `Nc1nc(OCc2ccccc2)c2[nH]cnc2n1`, for which the AC50 was 1 µM (active).

As to `N[C@H](C(=O)O)c1cc(=O)[nH]o1`, the AC50 entry was “inactive”.

Regarding `CS(=N)(=O)CC[C@@H](N)C(=O)O` (some centres undefined), the AC50 result is “inactive”.

As for `O[C@H](CN1CC1)[C@@H](O)CN1CC1`, the activity, negative = inhibition is 1.6% [at 11.4 µM] (inactive).

For the compound `O=C(Nc1cccc(C(F)(F)F)c1)c1cccn(Cc2ccc3c(c2)OC(F)(F)O3)c1=O`, the AC50 is 3.16 µM (active).

Turning to `COC(=O)c1[nH]c2ccc(Br)cc2c1NC(=O)Oc1ccccc1`, the concentration at half-maximal activity (AC50) was 0.0631 µM (active).

Consider `C[C@]12CC[C@H](O)C[C@@H]1CC[C@H]1[C@H]2CC[C@]2(C)C(=O)CC[C@@H]12`, for which the AC50 entry was “inactive”.

`CCC1=C(C[C@H]2NCCc3ccccc32)C[C@@H]2c3cc(OC)c(OC)cc3CCN2C1`: the activity, negative = inhibition is -7.08% [at 11.4 µM] (inactive).

As to `COc1cc(/C=N/NC(=O)CN2CC(c3ccccc3)CC2=O)ccc1OC(=O)N(C)C` (centres undefined), the AC50 entry is “inactive”.

For the compound `CCN1C[C@@]2(COC)CC[C@H](O)[C@@]34[C@@H]2C[C@@H]([C@@H]13)[C@]1(O)C[C@@H](OC)C2C[C@H]4[C@H]1[C@H]2OC(C)=O`, the AC50 result is “inactive”.

In the case of `C[C@@]12CC[C@H](O)C[C@@H]1CC[C@H]1[C@H]2CC[C@@]2(C)[C@@H](C3=CC(=O)OC3)CC[C@]12O`, the activity, negative = inhibition was -0.912% [at 25.6 µM] (inactive).

In the case of `N/C(=N\N=C/c1ccc(-c2ccc(O)c(C(=O)O)c2)o1)N[N+](=O)[O-]`, the AC50 entry is “inactive”.

On to `COC(=O)N1CCN(C(=O)Cc2ccc(Cl)c(Cl)c2)[C@H](CN2CCCC2)C1`, for which the AC50 result was “inactive”.

For `CN(C(=O)Cc1ccc(Cl)c(Cl)c1)[C@@H](CN1CCCC1)c1cccc(OCC(=O)O)c1`, the AC50 entry is “inactive”.

In the case of `COC(=O)CN1CN(c2ccccc2)C2(CCN(Cc3ccc4ccccc4c3)CC2)C1=O`, the AC50 result was “inactive”.

With `ClCCNc1nc2ccc(Cl)cc2[nH]1`, the AC50 was 3.55 µM (active).

On to `CO[C@@H](C)[C@](O)(C(=O)OCC1=CCN2CC[C@@H](O)[C@H]12)C(C)C`, for which the activity, negative = inhibition is -7.03% [at 25.6 µM] (inactive).

For `O=C(Oc1ccccc1)N1CCC2(CCCN(C(c3ccccc3)c3ccccc3)C2)CC1`, the AC50 result was “inactive”.

Take `CC[C@H](CO)NC(=O)[C@@H]1C=C2c3cccc4c3c(cn4C)C[C@@H]2N(C)C1`: the AC50 entry is “inactive”.

For the compound `CCCCCCCCCOc1ccc2[nH]cc(CCN)c2c1`, the AC50 is 0.0398 µM (active).

For `c1ccc(N2CC3(CCNCC3)C2)cc1`, the AC50 result is “inactive”.

With `CCN1C[C@@]2(COC)[C@H]3[C@@H](OC)[C@H]4C1[C@@]3([C@H](OC)C[C@@H]2O)[C@H]1C[C@@]2(O)[C@@H](OC(=O)c3ccccc3)[C@@H]1[C@@]4(OC(C)=O)[C@H](O)[C@@H]2OC`, the activity, negative = inhibition was -4.7% [at 25.6 µM] (inactive).

Consider `CC(C)(C)NC[C@H](O)c1ccccc1Cl`, for which the AC50 result was “inactive”.

As for `C[N+]1([O-])[C@H]2CC[C@H]1CC(OC(=O)[C@@H](CO)c1ccccc1)C2` (some centres undefined), the activity, negative = inhibition was 0.783% [at 2.29 µM] (inactive).

On to `N[C@@H](Cc1cc(Br)c(O)c(Br)c1)C(=O)O`, for which the activity, negative = inhibition is -2.84% [at 11.4 µM] (inactive).

Regarding `CC[C@H]1CN2CC[C@@H]1C[C@H]2[C@@H](O)c1ccnc2ccc(OC)cc12`, the AC50 entry is “inactive”.

`N=C(N)SCc1ccc(Cl)c2ccccc12` (tested in a mixture with another compound): the AC50 was 251 nM (active) and 158 nM (active).

As to `CCCCc1ccc(-c2nc(NC(=O)C3C4CCC(O4)C3C(=O)O)sc2C)cc1` (centres undefined), the AC50 was 15.8 µM (active).

Take `CNC[C@H](O)c1ccc(O)cc1`: the activity, negative = inhibition was -7.35% [at 25.6 µM] (inactive).

In the case of `COc1ccccc1N1CCNCC1`, the AC50 result is “inactive”.

On to `C=CCN1CCC2(C)c3cc(O)ccc3C[C@H]1[C@H]2C`, for which the AC50 entry was “inactive”.
